# Only some compounds are listed: those with a hit (about 19% of all), similar ones and a draw of the others.
# Giardia killer = Giardia lamblia killing; Giardia lamblia trophozoite viability; activity change, % at 7.66 µM, hits read low; 340,000 tested, 0.15% active; AID 540267; in the data active = activity change below about -80%; inconclusive = between about -30% and that limit;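 also: parasites exposed to compound for two days anaerobically before the ATP read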
#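 Luminescence from cellular ATP indicates surviving trophozoites (100 cells/well) following 48 hrs anaerobic compound treatment at 37 deg C; signal develops 15-30 min at room temperature.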
# IL1B secr inh = inhibitors of inflammasome signaling (IL-1 beta secretion); THP-1 LPS/ATP IL-1B secretion, AlphaLISA, 16 h; hits give low values; activity change, % at 57.5 µM; 360,000 tested, 4.7% active; in the data active = activity change below about -50%; inconclusive = mostly about -30% to -49%
#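 Secreted IL-1B measured by AlphaLISA bead assay after 16 h compound exposure of THP-1 cells; compounds (final up to 57.5 uM) added 1 h before LPS (250 ng/mL) and ATP (1.25 mM) stimulation; lower signal means less secretion.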
# DT40 TDP1 no CPT = qHTS for Inhibitors of human tyrosyl-DNA phosphodiesterase 1 (TDP1): qHTS in cells in absence of CPT; DT40 Tdp1-/- hTDP1 cells, no CPT, ATP luminescence, 48 h; Potency, µM (highest dose often 46.2 µM), inactives show top-dose activity change, negative = growth inhibition, actives largely listed as inhibitors; 420,000 tested, 15% active; AID 686978, 2013; also: potency is read from the fitted curve at half-maximal effect; nearly all actives have a fitted effect of over 55% in size
#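 DT40 Tdp1-/-;hTDP1 cells, no CPT (DMSO vehicle only), 400 cells/well; compounds pin-transferred; ≥48 hr, 37 °C; CellTiter-Glo 30 min RT dark, luminescence read.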
# TDP1 block = TDP1 (human) enzyme inhibition; Q9NUW8; recombinant TDP1, AlphaScreen DNA substrate cleavage; Potency, µM (highest dose often 130 µM), for the others: at the highest dose activity change, negative = inhibition, actives largely listed as inhibitors; 350,000 tested, 0.28% active; AID 485290; also: potency is read from the fitted curve at half-maximal effect; nearly all actives have a fitted effect of over 40% in size
# Target sequence (Q9NUW8 whole entry, looked up): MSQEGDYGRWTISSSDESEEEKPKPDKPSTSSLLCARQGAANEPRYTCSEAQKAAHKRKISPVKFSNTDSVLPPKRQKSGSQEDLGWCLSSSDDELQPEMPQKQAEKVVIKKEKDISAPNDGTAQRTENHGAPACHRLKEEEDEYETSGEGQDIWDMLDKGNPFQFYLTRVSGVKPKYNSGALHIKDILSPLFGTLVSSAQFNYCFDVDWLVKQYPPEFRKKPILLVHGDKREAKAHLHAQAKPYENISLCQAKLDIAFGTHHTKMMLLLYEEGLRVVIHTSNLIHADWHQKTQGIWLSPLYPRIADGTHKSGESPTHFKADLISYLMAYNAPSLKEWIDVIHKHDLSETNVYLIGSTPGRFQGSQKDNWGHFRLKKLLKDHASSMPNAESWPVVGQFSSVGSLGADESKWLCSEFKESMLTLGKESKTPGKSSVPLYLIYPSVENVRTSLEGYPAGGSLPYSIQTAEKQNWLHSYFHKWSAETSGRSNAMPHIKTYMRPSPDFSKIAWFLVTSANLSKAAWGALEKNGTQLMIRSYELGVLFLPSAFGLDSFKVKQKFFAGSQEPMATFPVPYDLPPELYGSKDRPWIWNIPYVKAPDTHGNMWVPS
#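 Recombinant human Tdp1 (E. coli-expressed, 1 nM final) preincubated with compounds 15 min at room temperature, then 5'-biotin/3'-phosphotyrosine-FITC DNA substrate (15 nM final) added for 5 min. AlphaScreen beads (10 ug/ml final) added 10 min; cleavage lowers signal.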
# DT40 TDP1 CPT = DT40-hTDP1 cell growth loss with CPT | chicken DT40 Tdp1-/-;hTDP1 cells + 20 nM CPT, ATP luminescence, 48 h | Potency, µM (doses to about 46.2 µM), for inactives: at the highest dose activity change, negative = growth inhibition, most hits filed as inhibitors | 420,000 tested, 12% active | AID 686979; also: potency is read from the fitted curve at half-maximal effect; nearly all actives have a fitted effect of over 55% in size
#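 Chicken DT40 Tdp1-/- cells complemented with human TDP1, 400 cells/well, exposed to compounds plus 20 nM camptothecin for at least 48 h at 37 C; viability read as ATP content by CellTiter-Glo luminescence.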
# ELG1 repair inh = blocks ELG1-dependent DNA repair in HEK293T cells; HEK293T ELG1-luciferase reporter, luminescence, 16 h; DNA damage induced by 5-fluorouridine; Potency, µM (highest dose often 46.1 µM), without a hit: at the top dose activity change, negative = inhibition, most hits filed as inhibitors; 330,000 tested, 2.3% active; also: potency is read from the fitted curve at half-maximal effect; nearly all actives have a fitted effect of over 55% in size
#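 5-Fluorouridine DNA damage + compound/DMSO, 2,000 cells/well, 16 h, 37 °C/5% CO2. ONE-Glo, 30 min RT, luminescence. Readout = decrease in reporter signal.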
# * marks the source's active call; other numbers are inactive results; ? = inconclusive; nt = no result shown; [ ] = dose if it differs, or a comment. Unless noted, calls follow the shape of the dose curve; as a rule, active = well fitted curve in the direction sought with a large enough effect; inconclusive = small, poorly fitted or top-dose-only effect, or another doubt; inactive = no such curve, though single readings can be large; an effect the other way counts as inactive or inconclusive. % is scaled to controls: 0 for no effect and ±100 for the full control effect.
SMILES,Giardia killer,IL1B secr inh,DT40 TDP1 no CPT,TDP1 block,DT40 TDP1 CPT,ELG1 repair inh
CCOc1ccccc1NC(=O)C(NS(=O)(=O)c1cccc2nsnc12)c1ccccc1 (centres undefined),nt,nt,?,6%,-3%,nt
Cc1cc(C)nc(SC2CC(=O)N(c3ccc(C)c(C)c3)C2=O)n1 (centres undefined),3,64,15µM*,1%,?,-2%
COc1ccc(-c2cc(-c3nnc(COC(=O)c4ccc(O)cc4)o3)c3ccccc3n2)cc1OC,18,?,10µM*,-1%,?,?
O=C(CSc1nc2ccccc2s1)N1c2ccccc2Sc2ccc(Cl)cc21,1,-1,?,0%,?,-4%
CCN=C1S/C(=C\c2ccc(OCC)c(OC)c2)C(=O)N1CC,17,-51*,21µM*,-2%,?,?
CCCN(CC1CC1)C(=S)NC(=O)c1cc(Br)ccc1Cl,14,31,16µM*,-2%,?,-20%
COc1cccc(N(CC(=O)NC2CCCCC2)C(=O)Cn2nnc(-c3ccc(C)o3)n2)c1,2,-7,-5%,9%,-4%,1%
Cc1nccn1CCC(=O)Nc1ccc(Cl)cc1,6,-23,-1%,3%,6%,19%
COc1ccc(OC)c(NC(=O)CSc2c3c(nc4ccccc24)CCCC3)c1,nt,nt,7.3µM*,7%,?,nt
CCCNC(=O)C1(CC2CC(c3ccccc3)=NO2)CCN(C(=O)c2cc(OCC)c(OCC)c(OCC)c2)CC1 (centres undefined),12,?,?,nt,?,nt
COc1ccc(-n2c(CN3CCN(c4ccccn4)CC3)nc3ccc([N+](=O)[O-])cc3c2=O)c(OC)c1,18,-23,21µM*,7%,?,?
O/N=C(\c1ccc(Cl)cc1)c1cc2ccccc2o1,14,-12,18µM*,4%,18µM*,-7%
Cc1ccc(-n2ncc(C(=O)N3CCN(Cc4ccccc4)CC3)c2C2CCN(C(=O)OC(C)(C)C)CC2)cc1,nt,nt,-16%,6%,?,nt
CCOc1ccc(C2C(C(N)=O)=C(C)Nc3nc(SCc4ccccc4)nn32)cc1 (centres undefined),nt,nt,-2%,-6%,-18%,nt
O=C(O)c1cccc(-n2c(/C=C/c3ccccc3)nc3ccccc3c2=O)c1,-14,5,?,nt,?,15%
CC(C)CCNc1nc2c(c(=O)n(Cc3cccc(F)c3)c(=O)n2C)n1C,-7,-19,?,-3%,26µM*,0%
Cc1cccc(C)c1NC(=O)c1cc(S(N)(=O)=O)c(Cl)cc1O,nt,nt,0%,nt,4%,nt
CC(C)c1ccc(/C=c2\sc3n(c2=O)C(N)=C(C#N)C(c2ccc(C(C)C)cc2)C=3C(N)=O)cc1 (centres undefined),2,30,7.3µM*,nt,5.8µM*,nt
Cc1cc(C)c2c(c1)cc(C)c1nnc(SCC(=O)Nc3ccc(S(=O)(=O)N4CCCCC4)cc3)n12,2,1,21µM*,2%,?,8%
COc1ccccc1CNC(=O)CSc1ncc2c(n1)-c1cc(Cl)ccc1N(Cc1ccccc1)S2(=O)=O,nt,nt,?,3%,?,nt
CC(C)=CCC/C(C)=C/CNC(=O)CC1C[C@H](C(=O)N2CCOCC2)[C@@]2(C)c3[nH]c4ccccc4c3CCN2C1=O (some centres undefined),7,?,12µM*,6%,13µM*,?
CC1CCN(c2c(NCC3CCC(C(=O)NCCCc4ccccc4)CC3)c(=O)c2=O)CC1 (centres undefined),-27,-14,-28%,nt,-20%,10µM*
CCCC(C(=O)NC1CCCC1)N(Cc1ccc2c(c1)OCO2)C(=O)c1snc(C(N)=O)c1N (centres undefined),-16,-53*,?,6%,?,?
S=C1NC2=C(CCC/C2=C\c2ccccc2)C(c2ccccc2)N1 (centres undefined),1,-1,15µM*,8%,?,8%
Cc1ccc(C)c2sc(NC(=O)c3ccc(S(=O)(=O)N4CCC(C)CC4)cc3)nc12,nt,nt,16µM*,5%,?,nt
SMILES,Giardia killer,IL1B secr inh,DT40 TDP1 no CPT,TDP1 block,DT40 TDP1 CPT,ELG1 repair inh
C(=N\Nc1nc2ccccc2[nH]1)/C1CCCCC1,12,38,?,8%,18µM*,5%
CCOC(=O)C1=C(COc2ccccc2)NC(=O)NC1c1ccc(Br)cc1 (centres undefined),5,?,16µM*,nt,18µM*,-8%
Cc1ccc(CNC(=O)c2c(-c3ccccc3F)noc2C)o1,nt,nt,-27%,3%,-22%,nt
COc1ccccc1CC(=O)Nc1ccc2nc(Nc3cccc(Cl)c3)cc(C)c2c1,nt,nt,16µM*,5%,21µM*,nt
CCCCCCCCCCOC(=O)C[N+](C)(C)C/C=C(/C)Cl,-4,?,3.7µM*,0%,8.2µM*,-9%
CCO[C@@H]1OC(C(=O)N2CCN(C)CC2)=C[C@H](c2ccc(C(F)(F)F)cc2)[C@H]1CCCO,?,12,-10%,3%,-23%,18%
COc1ccc(-c2nc3scc(CCNS(=O)(=O)c4ccc(F)cc4C)n3n2)cc1,nt,nt,16µM*,5%,16µM*,nt
Cc1nnc(NC(=O)CCn2cnc3ccccc3c2=O)s1,2,19,0%,-4%,-19%,7%
CC(C)(C)c1cc(=O)n(-c2ccccc2)[nH]1,-28,-97*,?,3%,26µM*,?
O=C(C1CCCN(S(=O)(=O)c2cccs2)C1)N1CCN(c2ccccc2F)CC1 (centres undefined),nt,nt,15µM*,5%,23µM*,nt
Cc1ccc2[nH]c(=O)c(CN(Cc3cccs3)C(=S)NCc3ccco3)cc2c1,-23,0,16µM*,3%,?,?
O=C(CC1C(=O)N(Cc2ccccc2)C(=S)N1CCN1CCOCC1)Nc1ccc(F)cc1 (centres undefined),-16,-13,?,2%,?,8%
CCOC(=O)/C(=N\Nc1cc(Cl)ccc1Cl)N1CCOCC1,-2,3,-18%,6%,-26%,-2%
COc1nc(C#N)nc(N2CCCC2)n1,13,nt,16µM*,1%,?,nt
CCN(CC)CCCNC(=O)CCC(=O)Nc1ccc2nc(N3CCC(C)CC3)cc(C)c2c1,8,-14,?,1%,?,?
Cc1cc(C)c2oc(-c3ccc(C)c(NC(=S)NC(=O)/C=C/c4ccco4)c3)nc2c1,-24,14,?,0%,?,23%
COc1ccc(CN(C)Cc2c(O)ccc3ccccc23)cc1,-25,-21,-2%,1%[0.0935 µM],?,2%
O=C(NC(=S)Nc1ccc(CN2CCOCC2)cc1)c1ccc([N+](=O)[O-])cc1,4,31,-24%,5%,?,?
CSc1nnc(CNC(=O)c2c(-c3ccccc3)noc2C)n1-c1ccc(F)cc1,nt,nt,-15%,nt,4%,nt
Cc1cccc(C)c1NC(=O)N1CCC(C(N)=O)(N2CCCCC2)CC1,nt,nt,2%,5%,-1%,nt
CN1CCC(=O)N(CCOc2ccccc2)CC1,11,4,1%,nt,?,?

# Bioassay records as filed in PubChem BioAssay.
